These results are taken from a collection of fitness landscapes (doi:10.1016/j.celrep.2020.107928).

B1: Caulobacter ParB omega fusion; a variant is named by its letters at X, in order, B8GW30 (parent)
chain: MESVVVGEPGMSEGRRGLGRGLSALLGEVDAAPAQAPGEQLGGSREAPIEILQRNPDQPRRTFREEDLEDLSNSIREKGVLQPILVRPSPDTAGEYQIVAGERAWRAAQRAGLKTVPIMVRELDDLAVLEIGIIENVQRADLNVLEEALSYKVLMEKFERTQENIAQTIGKSXSHVANXMRLLXLPDEVQSYLVSGELTAXHARAIAAAADPVALAKQIIEGGLSVRETEALARKAPNLSAGKSKGGRPPRVKDTDTQALESDLSSVLGLDVSIDHRGSTGTLTITYATLEQLDDLCNRLTRGI

The full ranking holds about 81,000 sequences; the median of “one-hybrid fitness for binding NBS DNA” is about -0.1, and the highest 2% start at about 0.36. Shown is part of a subset that was picked to be rich in the highest values.

In this assay the parent is B1. The assay is described as follows: one-hybrid fitness for binding NBS DNA (the Noc-binding site; scaled: cognate 1, non-cognate 0); higher = stronger binding. The conditions noted are these: with NBS DNA site. In outline: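 Caulobacter ParB libraries with four specificity codons randomised were screened by bacterial one-hybrid selection in the E. coli USO strain, using a HIS3 reporter whose site lies 19 bp from the promoter. Selection ran for 48 hours at 37°C on M9 lacking histidine, with 0.1 mM IPTG and 5 mM 3-AT. Plasmids were Illumina-sequenced before and after selection, three replicate libraries were pooled, and variants with under 10 reads were dropped. Fitness is the log change in each variant's read ratio to wild type, rescaled against the cognate and non-cognate sites.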
Take WTTR: the “one-hybrid fitness for binding NBS DNA” value is at most 0.2.
As for MSHC, the “one-hybrid fitness for binding NBS DNA” value is 0.26.
The result for SNER reads at most 0.2; that for FAVS, at most 0.2.
As for FHLT, the figure is at most 0.2.
As for EFTH, the figure is at most 0.2; as for EFTS, at most 0.2; as for QCTY, 0.225.
As to QRTY, the “one-hybrid fitness for binding NBS DNA” value was 0.519.
As for QPTY, the figure is at most 0.2; as for EFTN, 0.392.
As for PRAG, the figure is at most 0.2; as for GACS, at most 0.2.
As for RHMN, the figure is at most 0.2; as for RHMP, at most 0.2.
As to RTMP, the “one-hybrid fitness for binding NBS DNA” value was at most 0.2.
Turning to RLMR, the “one-hybrid fitness for binding NBS DNA” value was 0.341.
The result for RKMH reads 0.214.
On to RTMN, for which the “one-hybrid fitness for binding NBS DNA” value is at most 0.2.
As to RKMR, the “one-hybrid fitness for binding NBS DNA” value amounted to 0.577.
In the case of RTMR, the “one-hybrid fitness for binding NBS DNA” value came to 0.503.
On to RKMP, for which the “one-hybrid fitness for binding NBS DNA” value was at most 0.2.
The result for RCMR reads 0.461; that for RPMR, at most 0.2; that for RHMR, 0.368.
Turning to SFRE, the “one-hybrid fitness for binding NBS DNA” value is at most 0.2.
Take NGWG: the “one-hybrid fitness for binding NBS DNA” value is at most 0.2.
The result for SIAC reads at most 0.2; that for KQGK, at most 0.2; that for IDPS, at most 0.2.
The result for ICRN reads at most 0.2; that for NDES, at most 0.2; that for PLNE, at most 0.2.
Turning to RGAY, the “one-hybrid fitness for binding NBS DNA” value was at most 0.2.
The result for IIPP reads at most 0.2; that for THSS, at most 0.2; that for NHMG, at most 0.2.
RIMR: the “one-hybrid fitness for binding NBS DNA” value was 0.319.
For the variant RRMF, the “one-hybrid fitness for binding NBS DNA” value was at most 0.2.
As for RAMR, the figure is 0.341; as for RQMP, at most 0.2.
Take RQMR: the “one-hybrid fitness for binding NBS DNA” value is 0.385.
Regarding RRMR, the “one-hybrid fitness for binding NBS DNA” value amounted to 0.723.
In the case of RQMD, the “one-hybrid fitness for binding NBS DNA” value was at most 0.2.
On to RRMQ, for which the “one-hybrid fitness for binding NBS DNA” value amounted to 0.253.
As for RSMR, the figure is 0.369; as for VAIA, at most 0.2; as for LTDL, at most 0.2.
Consider HGGT, for which the “one-hybrid fitness for binding NBS DNA” value was at most 0.2.
As for AFTK, the figure is at most 0.2.
For the variant SQEG, the “one-hybrid fitness for binding NBS DNA” value is at most 0.2.
The result for CATP reads at most 0.2; that for LHPG, at most 0.2.
Turning to CDGK, the “one-hybrid fitness for binding NBS DNA” value is at most 0.2.
As to SSSM, the “one-hybrid fitness for binding NBS DNA” value is at most 0.2.
As for GDDT, the figure is at most 0.2; as for QKAT, 0.543.
QKAG: the “one-hybrid fitness for binding NBS DNA” value was at most 0.2.
Take QKFS: the “one-hybrid fitness for binding NBS DNA” value came out at 0.277.
As to QKFT, the “one-hybrid fitness for binding NBS DNA” value was 0.366.
The result for QKAC reads at most 0.2.
In the case of QKFF, the “one-hybrid fitness for binding NBS DNA” value was at most 0.2.
The result for SHPD reads at most 0.2.
The result for QKML reads at most 0.2.
HTHP: the “one-hybrid fitness for binding NBS DNA” value is at most 0.2.
For RGSE, the “one-hybrid fitness for binding NBS DNA” value is at most 0.2.
In the case of SGGC, the “one-hybrid fitness for binding NBS DNA” value is at most 0.2.
The result for TILG reads at most 0.2; that for LRDT, at most 0.2; that for RTGI, at most 0.2.
As for RYVH, the “one-hybrid fitness for binding NBS DNA” value was at most 0.2.
Take RYKC: the “one-hybrid fitness for binding NBS DNA” value was determined as 0.367.
Consider RYVC, for which the “one-hybrid fitness for binding NBS DNA” value is at most 0.2.
On to RYKN, for which the “one-hybrid fitness for binding NBS DNA” value amounted to 0.218.
The result for RYKD reads at most 0.2.
With RYKS, the “one-hybrid fitness for binding NBS DNA” value came to 0.57.
For RYKH, the “one-hybrid fitness for binding NBS DNA” value was determined as 0.396.
The result for RYKP reads at most 0.2.
The result for RYYC reads at most 0.2; that for KHNS, at most 0.2.
As for NLKT, the figure is at most 0.2.
YEHY: the “one-hybrid fitness for binding NBS DNA” value was at most 0.2.
As for ADVD, the figure is at most 0.2.
As for SIIV, the “one-hybrid fitness for binding NBS DNA” value was at most 0.2.
On to DVHC, for which the “one-hybrid fitness for binding NBS DNA” value was at most 0.2.
Turning to VIQR, the “one-hybrid fitness for binding NBS DNA” value was at most 0.2.
The result for YNMS reads at most 0.2; that for QCRY, 0.637.
QLYY: the “one-hybrid fitness for binding NBS DNA” value is at most 0.2.
As to QCYY, the “one-hybrid fitness for binding NBS DNA” value stood at 0.275.
As for QTYY, the figure is 0.262; as for QLRY, 0.451; as for QTRY, 0.685.
For QKRY, the “one-hybrid fitness for binding NBS DNA” value worked out at 0.518.
As for QKYY, the figure is at most 0.2; as for QPRY, at most 0.2.
As for QTWY, the figure is at most 0.2.
As for QKDY, the figure is at most 0.2.
With QLDY, the “one-hybrid fitness for binding NBS DNA” value is at most 0.2.
As for GQTS, the figure is at most 0.2; as for PQAC, at most 0.2.
The result for GTQM reads at most 0.2.
As for HAAV, the “one-hybrid fitness for binding NBS DNA” value was at most 0.2.
Turning to KEKL, the “one-hybrid fitness for binding NBS DNA” value was at most 0.2.
As for GHAV, the figure is at most 0.2; as for VLHR, at most 0.2.
Consider PYWE, for which the “one-hybrid fitness for binding NBS DNA” value was at most 0.2.
For the variant HKSN, the “one-hybrid fitness for binding NBS DNA” value was at most 0.2.
As for MTAW, the figure is at most 0.2.
As for VLNA, the figure is at most 0.2.
Take TGSV: the “one-hybrid fitness for binding NBS DNA” value was at most 0.2.
As for QADY, the figure is at most 0.2; as for QARY, 0.499.
As for QIRY, the figure is 0.378.
With QAYY, the “one-hybrid fitness for binding NBS DNA” value was at most 0.2.
For QAFN, the “one-hybrid fitness for binding NBS DNA” value is at most 0.2.
The result for QIYY reads at most 0.2; that for QAAY, at most 0.2.
The result for QMDY reads at most 0.2.
Turning to QMRY, the “one-hybrid fitness for binding NBS DNA” value came to 0.566.
In the case of QMYY, the “one-hybrid fitness for binding NBS DNA” value was at most 0.2.
For QAFY, the “one-hybrid fitness for binding NBS DNA” value stood at 0.396.
Take QIHY: the “one-hybrid fitness for binding NBS DNA” value was at most 0.2.
As for WTQT, the figure is at most 0.2; as for RKML, at most 0.2.
On to FQSI, for which the “one-hybrid fitness for binding NBS DNA” value was at most 0.2.
Regarding MFAL, the “one-hybrid fitness for binding NBS DNA” value is at most 0.2.
As for SWRR, the figure is at most 0.2.
The result for QSRY reads 0.505; that for QHRY, 0.488; that for QHYY, at most 0.2.
In the case of QSYY, the “one-hybrid fitness for binding NBS DNA” value is at most 0.2.
As for QSDY, the figure is at most 0.2; as for QHDY, at most 0.2.
Turning to YIRY, the “one-hybrid fitness for binding NBS DNA” value was at most 0.2.
Regarding NRDT, the “one-hybrid fitness for binding NBS DNA” value was at most 0.2.
Regarding KCNT, the “one-hybrid fitness for binding NBS DNA” value came out at 0.207.
The result for DRDT reads at most 0.2; that for KRNT, 0.617.
The result for KRDT reads 0.421; that for NRNT, at most 0.2.
The result for MDAV reads at most 0.2; that for TRPC, at most 0.2; that for QHTP, at most 0.2.
As to QPTS, the “one-hybrid fitness for binding NBS DNA” value is at most 0.2.
The result for QHTN reads at most 0.2; that for QKTD, at most 0.2; that for QCTS, 0.458.
On to QMTH, for which the “one-hybrid fitness for binding NBS DNA” value was at most 0.2.
As for QHTS, the figure is 0.372; as for QMTD, at most 0.2; as for QKTN, at most 0.2.
The result for QMTS reads 0.403.
The result for QKTS reads 0.475.
As for QSTS, the “one-hybrid fitness for binding NBS DNA” value was found to be 0.364.
With IAMY, the “one-hybrid fitness for binding NBS DNA” value is at most 0.2.
As for QCIF, the “one-hybrid fitness for binding NBS DNA” value is at most 0.2.
The result for PRQG reads at most 0.2.
The result for VKPT reads at most 0.2; that for YCVL, at most 0.2.
The result for DHNQ reads at most 0.2.
With SNYG, the “one-hybrid fitness for binding NBS DNA” value was at most 0.2.
As for PCIT, the “one-hybrid fitness for binding NBS DNA” value was at most 0.2.
As for NGMR, the figure is at most 0.2; as for RLHW, at most 0.2.
The result for LRLN reads at most 0.2.
As for RGQR, the figure is at most 0.2; as for QHHR, 0.571; as for QHRN, 0.334.
With QHYR, the “one-hybrid fitness for binding NBS DNA” value amounted to 0.471.
The result for QHGR reads 0.546.
QHWR: the “one-hybrid fitness for binding NBS DNA” value was 0.363.
As for QHRR, the “one-hybrid fitness for binding NBS DNA” value amounted to 0.989.
On to QHGN, for which the “one-hybrid fitness for binding NBS DNA” value is at most 0.2.
The result for QHHQ reads at most 0.2; that for QHIR, 0.352; that for QHPR, 0.248.
As for QHGD, the figure is at most 0.2.
QHHN: the “one-hybrid fitness for binding NBS DNA” value was at most 0.2.
For IYTG, the “one-hybrid fitness for binding NBS DNA” value is at most 0.2.
QEPT: the “one-hybrid fitness for binding NBS DNA” value was at most 0.2.
The result for QKVW reads at most 0.2; that for HKNP, at most 0.2.
With NTTN, the “one-hybrid fitness for binding NBS DNA” value was at most 0.2.
Consider VWNG, for which the “one-hybrid fitness for binding NBS DNA” value was at most 0.2.
As for CAIM, the figure is at most 0.2; as for PVVW, at most 0.2.
The result for YKVT reads at most 0.2.
As for VSTT, the figure is at most 0.2; as for QLTP, at most 0.2; as for QCTT, 0.486.
For the variant QLTS, the “one-hybrid fitness for binding NBS DNA” value was found to be 0.307.
On to QMTQ, for which the “one-hybrid fitness for binding NBS DNA” value is at most 0.2.
The result for QSTH reads at most 0.2; that for QPTT, at most 0.2; that for QSTT, 0.403.
On to QMTL, for which the “one-hybrid fitness for binding NBS DNA” value is at most 0.2.
In the case of QMTT, the “one-hybrid fitness for binding NBS DNA” value is 0.463.
QITT: the “one-hybrid fitness for binding NBS DNA” value is 0.314.
Take QSTN: the “one-hybrid fitness for binding NBS DNA” value is at most 0.2.
For QLTT, the “one-hybrid fitness for binding NBS DNA” value was determined as 0.393.
